Values joined by “and” are separate entries in the source; they are usually repeats but may differ in a detail not shown here. Equal values may be shown once. Records with an inconclusive call do not appear. Entries that show only a call come without a potency. Active and inactive are the calls of the source. Calls follow the shape of the dose curve; as a rule, active = well fitted inhibition curve with a large enough effect; inconclusive = small, poorly fitted or top-dose-only effect; inactive = no such curve, though single readings can be large or run the other way. Residues, ends and D or L forms follow the SMILES beside them. *: point of attachment. Cbz = O=C(OCc1ccccc1)*
The compounds below were run against Cytochrome P450 3A4 (Homo sapiens) (UniProt P08684) (assay: qHTS Assay for Inhibitors and Substrates of Cytochrome P450 3A4 (AID 884; also: nearly all actives have a fitted effect of over 50% in size)). Details: recombinant CYP3A4, Luciferin-PPXE luminescence; series mostly up to 57.1 µM.
Protocol: NIH Molecular Libraries Screening Centers Network [MLSCN]
NIH Chemical Genomics Center [NCGC]
The P450 gene superfamily is involved in the metabolism and clearance of xenobiotics. This assay used human CYP3A4 to measure the dealkylation of luciferin-6' phenylpiperazinylyl (Luciferin-PPXE; […]) to luciferin. The luciferin is then measured by luminescence after the addition of a luciferase detection reagent. Luciferin-PPXE concentration in the assay was equal to its KM for CYP3A4. Inhibitors and some substrates limit the production of luciferin, and decrease measured luminescence.
NCGC Assay Protocol Summary:
Two uL of enzyme and substrate mix (final concentrations: 20nM CYP3A4, 25uM Luciferin-PPXE, 200mM KPO4) were dispensed into a white, solid bottom 1536-well microtiter plate. 23nL of compound was transferred by a pin tool. The plate was incubated at RT for 10 min. Two uL of an NADPH regeneration solution (Promega supplied reagent) was dispensed and the reaction was allowed to continue for 60 min at RT. Then the reaction was stopped by reconstituted luciferin detection buffer. After another 20 min of incubation the plate was read on the ViewLux (Perkin Elmer) at 60 sec exposure and 2x2 binning. This protocol was carried out with Promega-Glo reagents and further information can be found at http://www.promega.com/tbs/tb325/tb325.pdf. Data were normalized to the to AC100 inhibition (57 uM ketoconazole).
Keywords: P450, CYP3A4, Luciferase, MLSMR, MLSCN, NIH Roadmap, qHTS, NCGC
Potency is read from the fitted curve at half-maximal effect.

Sequence of Cytochrome P450 3A4 (Homo sapiens) (P08684 whole entry, looked up): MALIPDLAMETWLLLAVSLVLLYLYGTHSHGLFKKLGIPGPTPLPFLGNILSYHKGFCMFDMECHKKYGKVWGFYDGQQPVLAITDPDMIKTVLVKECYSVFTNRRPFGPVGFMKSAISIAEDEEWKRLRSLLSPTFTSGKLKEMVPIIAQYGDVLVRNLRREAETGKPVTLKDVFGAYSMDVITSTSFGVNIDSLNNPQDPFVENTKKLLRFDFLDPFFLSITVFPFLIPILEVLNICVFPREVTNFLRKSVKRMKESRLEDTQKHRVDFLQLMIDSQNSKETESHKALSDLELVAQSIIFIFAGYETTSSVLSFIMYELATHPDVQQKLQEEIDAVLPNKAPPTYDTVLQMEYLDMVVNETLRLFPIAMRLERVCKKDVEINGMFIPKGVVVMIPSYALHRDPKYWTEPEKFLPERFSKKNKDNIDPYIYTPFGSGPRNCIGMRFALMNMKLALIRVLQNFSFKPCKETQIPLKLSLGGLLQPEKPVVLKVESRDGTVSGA

| SMILES | Potency |
| --- | --- |
| O=C(O)C1=CCNCC1 | inactive |
| O=C(O)c1cc2cc(F)ccc2[nH]1 | inactive |
| CN(C)CCC(c1ccc(Br)cc1)c1ccccn1 (stereo not given) | inactive |
| N=C(N)SCCN | 3.16 µM (active) |
| CN(C)S(=O)(=O)c1ccc2c(c1)/C(=C/c1cc3c([nH]1)CCCC3)C(=O)N2 | 5.01 µM (active) |
| Nc1ccc(-c2nc3ccc(-c4nc5ccc(N)cc5[nH]4)cc3[nH]2)cc1 | 0.0631 µM (active) |
| O=C(O)c1ccccc1Nc1cccc(OCc2ccc3ccccc3n2)c1 | 1.58 µM (active) |
| CC(C)[C@H](NC(=O)OCc1ccccc1)C(=O)N[C@H](C=O)Cc1ccccc1 (Cbz-Val-Phe-aldehyde) | 6.31 µM (active) |
| Cc1ccc([N+](=O)[O-])cc1S(=O)(=O)N(C)C | inactive |
| CCCn1c(=O)c2[nH]c(C3CCCC3)nc2n(CCC)c1=O | inactive |
| c1ccc(C(NCCNC(c2ccccc2)c2ccccc2)c2ccccc2)cc1 | inactive |
| c1ccc(C2CN3CCSC3=N2)cc1 (stereo not given) | inactive |
| CC(C)(C)c1ccc(/C=C/C(=O)Nc2ccc3c(c2)OCCO3)cc1 | inactive |
| CN1C2CCC1CC(OC(c1ccccc1)c1ccccc1)C2 (stereo not given) | inactive |
| CCCc1c(-c2ccc(O)cc2)nn(-c2ccc(O)cc2)c1-c1ccc(O)cc1 | 2.51 µM (active) |
| O=C(OCCN1CCOCC1)C1(c2ccccc2)CCCCC1 | 3.16 µM (active) and 1.58 µM (active) |
| c1ccc(CN2CCC3(CCCc4ccccc43)CC2)cc1 | inactive |
| CNc1cc(NS(=O)(=O)c2ccc(N)cc2)nc(NC)n1 | 0.794 µM (active) |
| O=C(O)C1=CCCNC1 | inactive |
| CCCCCCCCCCC(C)(C)C(=O)Nc1c(OC)cc(OC)cc1OC | 7.94 µM (active) |

| SMILES | Potency |
| --- | --- |
| C=CC[C@H](N)C(=O)O | inactive |
| C[C@H](NC(=O)/C(C#N)=C/c1ccc(O)c(O)c1)c1ccccc1 | 3.16 µM (active) |
| CC(C)(C)c1cc(/C=C(\C#N)C(N)=S)cc(C(C)(C)C)c1O | 3.98 µM (active) |
| O=C1NC(=O)c2cc(Nc3ccccc3)c(Nc3ccccc3)cc21 | 1.58 µM (active) |
| CCCCCCN(CCCCCC)C(=O)Cc1c(-c2ccc(F)cc2)[nH]c2ccccc12 | 2.51 µM (active) |
| N[C@@H](Cc1ccc(O)c(I)c1)C(=O)O | inactive |
| N#C/C(=C\c1ccc(O)c(O)c1)C(=O)NCCc1ccccc1 | 3.98 µM (active) |
| CC1=C(/C=C/C(C)=C/C=C/C(C)=C\C(=O)O)C(C)(C)CCC1 | inactive |
| COc1ccc(NC(=O)c2ccc(-c3ccc(-c4noc(C)n4)cc3C)cc2)cc1N1CCN(C)CC1 | inactive |
| O=C1OC(=O)C2C3CCC(O3)C12 (stereo not given) | inactive |
| Nc1ncnc2c1c(-c1ccc(Oc3ccccc3)cc1)cn2C1CCCC1 | inactive |
| Cn1c(=O)c2[nH]c(C3CCCC3)nc2n(C)c1=O | 39.8 µM (active) |
| CC(C)Cn1c(=O)n(C)c(=O)c2[nH]cnc21 | 3.98 µM (active) and 15.8 µM (active) and 12.6 µM (active) |
| O=C(O)C1=CC(=C(c2ccc(O)c(C(=O)O)c2)c2ccc(O)c(C(=O)O)c2)C=CC1=O | inactive |
| Oc1cc(O)c2c(c1)O[C@H](c1ccc(O)c(O)c1)[C@@H](O)C2 | inactive |
| Nc1ccc(-c2ccc3ccccc3n2)cc1 | 3.98 µM (active) |
| C=C(C)C1CC=C(C(=O)O)CC1 (stereo not given) | inactive |
| CN[C@H](CC(=O)O)C(=O)O | inactive |
| NC(N)=NC(N)=Nc1cccc(Cl)c1 | inactive |
| NC(N)=NC(N)=Nc1ccccc1 | inactive |
